Many of the other results were omitted from the sample, so hits are more common in it than they were.
Pf Dd2 inh = Plasmodium falciparum Dd2 growth inhibition. P. falciparum Dd2 growth, SYBR Green, 72 h. Potency, µM (series often up to 28.9 µM), inactives show at the highest dose activity, negative = inhibition, actives largely listed as inhibitors. 120,000 tested, 4.3% active. AID 1347417; active = well fitted inhibition curve with a large enough effect;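 also: plate controls were DMSO vehicle for no effect and reference drug for full effect; nearly all actives have a fitted effect of over 65% in size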
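Readout: SYBR Green fluorescence, 485 nm excitation, 535 nm emission, after ~16 h lysis at 37C. Before that, Dd2-infected red cells (2.5% hematocrit) grew 72 h with compound, 29 uM top final concentration.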
* hit, by the source's call; i = inactive; [ ] = dose if it differs, or a comment. Potency is read from the fitted curve at half-maximal effect.

SMILES	Pf Dd2 inh
COC(=O)c1ccc2c(c1)N(Cc1ccccc1)C(=O)c1ccccc1S2(=O)=O	56%
COc1ccc(CNC(=O)N2CCOCC2CC(=O)N2CCCC2)cc1 (stereo not given)	-11%
Cc1ccc(-n2nc3c(N4CCCC(C(=O)NCc5ccc(Cl)cc5)C4)nnc(C)c3c2C)cc1 (stereo not given)	-14%
O=C(Nc1ccc2c(c1)CN(Cc1ccccc1F)C(=O)CO2)c1ccc(F)cc1	i
CCOc1ccccc1CN1CCC2(CCN([S+](=O)([O-])c3ccc(C)cc3)CC2)Oc2ccccc21	4µM*
O=C(N[C@H]1[C@H](O)[C@H](O)C[C@@H]1c1ccc(C(F)(F)F)nc1)c1nc2ccccc2s1	i
CNC(=O)[C@@H]1CN(C(=O)COc2ccc(Cl)cc2)C[C@H]1COC	-9%
Cn1cnc(S(=O)(=O)N2CCCN(C(=O)c3ccncc3)CCNC(=O)CC2c2ccccc2)c1 (stereo not given)	-1%
O=C(c1ccc(F)c(Cl)c1)N1C[C@@H](CO)[C@H](c2ccncc2)C1	-8%
Cc1cccc(C)c1-n1ncc(C(=O)Nc2ccc3c(c2)OCO3)c1C1CCN(C(=O)OC(C)(C)C)CC1	i
Cc1ccc(-c2noc([C@@H]3CCCN3C(=O)c3ccc(C(C)(C)C)cc3)n2)cc1	54%
COc1ccccc1C(=O)N1CC(Oc2ccc(F)cc2C)C1	-20%[44.1 µM]
Cc1nnc([C@@H]2CC(F)(F)CN2C(=O)c2nn(C)c3ccccc23)o1	-9%
O=C(Nc1ccc([C@@H](O)[C@H]2COCC(=O)N2CC2CCCCC2)cc1)C1CCC1	i
O=C(Cc1ccccc1Cl)Nc1cccc(-c2nnc3n2CCCC3)c1	7.1µM*
CS(=O)(=O)N(Cc1cccnc1)C1CN(C(=O)c2ccc3ccccc3n2)C1	-8%
CCOc1ccc(C(=O)NC2CCN(c3cc(-c4ccc(OC)cc4)[nH]n3)C2)cc1 (stereo not given)	i
CC(=O)NC1(C)CCCN(Cc2cccc(Nc3ccncc3)c2)C1 (stereo not given)	-23%[44.1 µM]
Cc1nc(CN2CCOC3(CCN(Cc4ccccc4Cl)CC3)C2=O)cs1	i
CCN(CC)C(=O)CN1C(=O)NC2(CCC(C)CC2)C1=O (stereo not given)	19%
COCC1CCN(Cc2cn(-c3ccccc3C)nc2-c2ccc(OC)c(F)c2)CC1	10µM*
CN1[C@@H](CCC(=O)N2CCN(c3ccccc3)CC2)CNC(=O)[C@@H]2[C@H]1CCN2Cc1ccccc1	-17%
CC(C)CCN(C)Cc1ccccc1C(F)(F)F	-14%[44.1 µM]
C=CCN1CC2(CCC1=O)CCN(C(=O)[C@@H](O)Cc1ccccc1)CC2	-3%
O=C(c1ccc(Cl)nc1)N1CCC(c2nn(Cc3ccccc3)c(=O)[nH]2)CC1	-27%
SMILES	Pf Dd2 inh
CN1CC2(CCCN(C(=O)CCc3ccccc3Cl)CC2)OC1=O (stereo not given)	-4%
O=C(Nc1cc(F)cc(F)c1)N1CCC(CCNC(=O)C2(c3ccccc3)CC2)CC1	-21%
Cc1ccc(C)c(C(=O)N2CCC(c3nc4c(nnn4Cc4ccccc4)c(=O)[nH]3)CC2)c1	11µM*
COc1ccc(/C=C/c2nc(C#N)c(NCc3ccc(C)cc3)o2)cc1OC	-20%
CCc1ccc(C2=CC(c3cccc(OC)c3OC)n3c(nc4ccccc43)N2)cc1 (stereo not given)	8.9µM*
COc1ccc(CN2CC3(CCN(S(=O)(=O)Cc4ccccc4F)CC3)C2=O)cc1	-1%
C[S+](=O)([O-])N1Cc2ccccc2CC2(CCN(Cc3ccccn3)CC2)C1	-19%
Cc1ccc(-c2cc(C(=O)N3CCN(S(=O)(=O)c4ccc(Br)s4)CC3)[nH]n2)c(C)c1	13µM*
C[C@@H]1CN(C(=O)CC2CCCC2)C[C@@]1(O)C1CC1	0%
COC(=O)CN1C(=O)[C@@H]2C[C@@H](O)CN2C2(CN(C3Cc4ccccc4C3)C2)C1=O	17%[44.1 µM]
COCCN1C(=O)CS(=O)(=O)C12CCN(C(=O)c1sccc1C)CC2	-15%
COc1ccccc1N1CCCc2ncc(C(=O)NCCc3c[nH]c4ccccc34)cc21	-19%[44.1 µM]
CC(=O)c1cccc(-n2c(=O)c3c4c(sc3n(Cc3cccc(C)c3)c2=O)CN(C(C)=O)CC4)c1	-24%
CS(=O)(=O)N1CCCN(C(=O)C2CCCCC2)c2ccccc21	33%
CC(C)n1cc(CN2CCCCCNC(=O)[C@@H]3CCC[C@@H]32)c2ccccc21	i
CCc1ccc(C(=O)N(C)CC2CCOCC2)cc1	-22%
Cc1nc(C)c(C(=O)N(C)C2CCc3nn(CC4CC4)c(=O)n3CC2)s1 (stereo not given)	42%
CCn1cc(CN2CCCCC2c2nc(CCOCC3CCOCC3)no2)cn1 (stereo not given)	-8%
CC(C)C[C@@H](NC(=O)C1=C[C@@H](NC(=O)c2ccco2)[C@@H](O)[C@H](O)C1)C(N)=O	14%[44.1 µM]
CCOc1ccccc1CN1CCCC(c2nc(-c3cccnc3)no2)CCNC(=O)CC1 (stereo not given)	4µM*
CCS(=O)(=O)c1c(Nc2cc(C)ccc2C)sc(C(=O)c2ccccc2)c1N	-21%
Cc1ccc(CNC(=O)N2CCC3(CC2)C(C(=O)O)CC(=O)N3C)cc1 (stereo not given)	-10%
CN1CCC(C(=O)N2Cc3ccccc3CC3(CCN(Cc4ccccn4)C3)C2)CC1 (stereo not given)	-21%
COc1ccc(C2C=C(c3ccccc3)Nc3nc(NS(=O)(=O)c4ccc(Cl)cc4)nn32)cc1 (stereo not given)	4%
O=C(Cc1ccsc1)N1CCC(n2cc(-c3nc(-c4ccccc4)no3)nn2)C1 (stereo not given)	-1%
SMILES	Pf Dd2 inh
Cc1ccc(NC(=O)N2CC(c3nnc(-c4ccncc4)o3)C3(CCOCC3)C2)cc1 (stereo not given)	-1%
COc1ccccc1C(=O)NC[C@@H]1C=C(C)[C@H](CC(=O)N2CCCC2)C[C@H]1C(C)C	13µM*
CCc1cccc(NC(=O)Cn2nc3n(c2=O)CCCCC3)c1	9%
O=C1NC2(CCCN(Cc3ccncc3)C2)Oc2ccccc21 (stereo not given)	-21%[44.1 µM]
CN1C(=O)C2(CCN(S(=O)(=O)c3ccc(F)cc3)C2)c2ccccc21 (stereo not given)	-29%
CC1(C)[C@H]2CC[C@@H](CNC(=O)c3ccc(F)cc3)[C@@H]1C2	11µM*
Cc1ccc(-c2cc(N3CCCN(C(=O)c4ccsc4)CC3)n[nH]2)cc1C	i
Cc1cc(C)c(NS(=O)(=O)c2ccc3c(c2)CC(C)N3C(=O)C2CCC2)c(C)c1 (stereo not given)	19%
CC(=O)N1Cc2ccccc2NC(=O)C12CCNCC2	20%
N#CC1=C(N)N(c2ccc(Cl)cc2)C2=C(C(=O)CCC2)C1c1cc(CN2CCOCC2)cs1 (stereo not given)	13µM*
O=C(c1ccc(F)cc1)N1CCC2(CC1)CC(N(Cc1ccccc1)C1CC1)CCO2 (stereo not given)	-10%
CN1CCC(NC(=O)c2n[nH]c3c2CN(C(=O)c2ccccc2)CC3)CC1	35%
COc1ccc(CNC(=O)CC[C@]23CC[C@](C)(O)C[C@H]2C(C)(C)C[C@@H]3NC(=O)CC(C)(C)C)cc1	i
CCOC(=O)C1(Cc2ccccc2C)CCCN(C(=O)c2csc(C)n2)C1 (stereo not given)	-3%
O=C([C@@H]1C[C@H](Oc2ccccc2)CN1C(=O)c1cnccn1)N1CCOCC1	-21%
CCOc1cc(CN2CCOc3ccc(C(=O)NCc4ccccc4F)cc3C2)ccc1O	-7%
Cc1ccccc1NC(=O)Nc1ccc2nc(N3CCN(C)CC3)cc(C)c2c1	2µM*
CN(Cc1nc(COc2ccccc2)no1)CC1(N2CCOCC2)CCCCC1	8.9µM*
